PAX8 reporter – inhibitors of PAX8 transcriptional activity in RMG-I cells. RMG-I TPO-luciferase reporter, SteadyGlo, 24 h. inhibition, % at 12.6 µM. 1.2% of 360,000 active. AID 652154;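 active = mean replicate inhibition at least 60% with every replicate also reaching 60%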;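 note: luciferase light reporting Pax8 driven TPO promoter activity; plate controls were median of neutral control wells for no effect and mitoxantrone controls for full effect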
LGR2 antag – inhibitors of bursicon-induced Drosophila LGR2 receptor cAMP signaling; HEK293 LGR2, CRE-luciferase, bursicon-stimulated, 4 h; inhibition, % at 9.99 µM; 0.35% of 380,000 active;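 active = drop in luminescence signal, shown as inhibition above about 50% in the replicate tests, limit read from the data, passing the limit was not always enough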;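 note: agonist challenge used bursicon conditioned medium at about half maximal strength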
EBV LMP1 NFkB – Epstein-Barr LMP1 NF-kappaB reporter inhibition. 0.69% of 350,000 active. LMP1-induced NF-kappaB luciferase reporter cells, luminescence. inhibition, % at 12.5 µM; in the data active = inhibition above about 41%;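 note: 0% = neutral control wells and 100% = reference inhibitor control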
TRPM1 prom inh – reduces MITF-dependent TRPM1 promoter luciferase signal. 0.83% of 330,000 active. SK-MEL-5 TRPM1 promoter luciferase, 24 h. inhibition, % at 12.5 µM. AID 488899;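 active = mean inhibition across replicates of 60% or more, whatever share of single replicates reaches that level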
Shn3 inh set2 – inhibitors of Schnurri-3 3'UTR reporter in osteoblasts; inhibition, % at 12.5 µM; 0.52% of 360,000 active; Clone20 osteoblast Shn3 3'UTR firefly luciferase, 24 h;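 active = mean inhibition of at least 75% with every replicate also reaching 75%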;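 note: 0% = median of neutral control wells and 100% = pilot-screen positive control compound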
EWS-Fli block – EWS/Fli transcriptional activity inhibition; 0.67% of 350,000 active; A673 NR0B1-luciferase reporter, viability-normalised; inhibition, % at 12.6 µM;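 active = mean inhibition of at least 50% after viability correction, with every replicate also passing that limit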;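 note: firefly luciferase signal divided by Alamar Blue viability fluorescence both relative to DMSO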
* marks the source's active call; other numbers are inactive results; ? = inconclusive; · = not tested or not shown; ! = not confirmed by another sample. Hits are enriched below; roughly 2.2% of the tested compounds scored in any of these assays.

SMILES | PAX8 reporter | LGR2 antag | EBV LMP1 NFkB | TRPM1 prom inh | Shn3 inh set2 | EWS-Fli block
CNc1cccnc1C=NNC(N)=S | 30 | 28 | 67* | 47 | 94* | 20
CN(C)c1ccc(NC2=C(Cl)C(=O)c3ccccc3C2=O)cc1 | 34 | 49 | 20 | 102* | 98* | 36
Cn1cnc(S(=O)(=O)N2[C@@H]3CNC[C@H]2C3c2ccc(-c3ccccc3F)cc2)c1 (stereo partly specified) | · | 14 | · | · | · | -13
CCOC(=O)C1CCN(S(=O)(=O)c2cccc3nonc23)CC1 | -15 | · | -2 | -2 | 4 | ·
Cc1ccc(S(=O)(=O)N(C)C[C@H]2Oc3ccc(NC(=O)Nc4ccc(C(F)(F)F)cc4)cc3CC(=O)N([C@H](C)CO)C[C@@H]2C)cc1 | 82* | 10 | · | · | · | -4
CN1c2ccc(-c3ccccc3)cc2[C@H]2[C@H](CCN2C(=O)Nc2ccccc2F)[C@H]1CO | 17 | 17 | · | · | · | 10
COc1ccc2c(C(=O)CCl)c[nH]c2c1 | 17 | -16 | -5 | 75* | 13 | 23
COc1ccc(C(=O)Nc2cccc(OC)c2)cc1 | · | -29 | -12 | -111 | -1 | -26
COc1ccc(N(Cc2cc3cc(OC)ccc3[nH]c2=O)S(=O)(=O)c2ccc(NC(C)=O)cc2)cc1 | 91* | -10 | 33 | 5 | 7 | ·
Cc1ccc(-c2ccc([C@H]3[C@@H](CO)N4CCCCN(C(=O)c5ccc(F)cc5)C[C@H]34)cc2)cc1 | 73* | -1 | · | · | · | 6
COC(=O)C1=C(C)N(Cc2ccc(C(F)(F)F)cc2)C(=NCC2CC2)NC1c1cccc(Cl)c1 (stereo unspecified) | 68* | 57* | · | · | · | 29
CC(C)CC#Cc1ccc2c(c1)O[C@@H](CN(C)Cc1ccncc1)[C@H](C)CN([C@@H](C)CO)S2(=O)=O | 87* | 5 | · | · | · | 34
C[C@H](CO)N1C[C@H](C)[C@H](CN(C)Cc2ccc(Oc3ccccc3)cc2)Oc2ccc(NC(=O)CCC(F)(F)F)cc2CC1=O | 7 | -3 | · | · | · | 8
CCc1cc[n+](C2=C([O-])c3ccccc3C(=O)/C2=N\S(=O)(=O)c2cccs2)cc1 | 87* | 17 | 3 | 97* | 59 | 3
Cc1ccc(S(=O)(=O)Nc2ccc3c(c2)C(=O)N(C)[C@@H]2CC[C@@H](CC(=O)O)O[C@@H]2CO3)cc1 | -4 | 7 | · | · | · | 4
Cc1ccc(N=C2C(=O)Nc3ccccc32)cc1 | 7 | -4 | 6 | 7 | 2 | 32
Cc1cc(/C=C2\Sc3ccccc3N2C)cc(C)[n+]1CC1CCCO1 (stereo unspecified) | 78* | 6 | 19 | 74* | 89* | 47
O=C(c1ccccc1)N1CCN(c2ncnc3sc4c(c23)CCC4)CC1 | 28 | · | 12 | 6 | 85* | ·
CCOC(=O)/C(=C\c1ccccc1)C(=O)CCN1CCOCC1 | · | -3 | 1 | 84* | 21 | 0
CCCC#Cc1ccc2c(c1)O[C@H](CN(C)C(=O)c1ccccc1)[C@H](C)CN([C@H](C)CO)S2(=O)=O | · | 1 | · | · | · | 5
CCCCCn1ccc(=N)cc1 | · | · | 13 | 20 | 32 | ·
CCOc1ccc(OCc2cccc(C(=O)N/N=C/c3cccnc3)c2)cc1 | 48 | ? | 75* | 57 | 7 | ·
O=C1C(=O)N(c2nccs2)C(c2ccccc2)/C1=C(\O)c1ccc2c(c1)OCCO2 (stereo unspecified) | · | · | 34 | 67* | 7 | ·
C[C@@H]1CCCCO[C@H](CN(C)C(=O)Nc2ccc3c(c2)OCO3)[C@H](C)CN([C@H](C)CO)C(=O)c2cc(NS(=O)(=O)c3ccccc3)ccc2O1 | -24 | 7 | · | · | · | -33
Cc1noc(/C=C/c2ccco2)c1S(=O)(=O)N1CCC(C(=O)NC(C)c2ccccc2)CC1 (stereo unspecified) | 94* | 9 | 1 | · | 11 | 5
SMILES | PAX8 reporter | LGR2 antag | EBV LMP1 NFkB | TRPM1 prom inh | Shn3 inh set2 | EWS-Fli block
COC(=O)[C@@]1(Cc2ccc(F)cc2)[C@H]2c3cc(C(=O)N4CCCC4)n(CCCNc4ncc(C(F)(F)F)cc4Cl)c3C[C@H]2CN1C(=O)c1ccccc1 | · | 8 | 45* | 8 | -103 | ·
CCC(=O)N[C@@H]1CC[C@@H](CC(=O)NCC2CCCCC2)O[C@H]1CO | -9 | -12 | · | · | · | -1
COc1cccc(CNC(=O)C[C@H]2CC[C@H]3[C@H](COc4ccc(NC(C)=O)cc4C(=O)N3C)O2)c1 | -6 | 4 | · | · | · | 0
CCN(Cc1ccc(OC)c(F)c1)C(=O)C1CCCO1 (stereo unspecified) | 3 | -2 | 0 | 4 | 6 | 3
C[C@H](CO)N1C[C@H](C)[C@@H](CN(C)Cc2ccc(-c3ccccc3)cc2)Oc2c(cccc2N(C)C)C1=O | 28 | · | · | · | · | ·
CN1C(=O)c2cc(NC(=O)c3ccccc3Cl)ccc2OC[C@@H]2O[C@@H](CC(=O)O)CC[C@@H]21 | -9 | 8 | · | · | · | 1
C[C@@H]1CN([C@H](C)CO)C(=O)c2cc(NS(=O)(=O)c3ccc(Cl)cc3)ccc2O[C@@H](C)CCCCO[C@@H]1CN(C)Cc1ccc(C(F)(F)F)cc1 | 5 | 17 | · | · | · | -3
OC[C@@H]1CC[C@@H]2O[C@H](CCc3ccc(C#Cc4ccccc4)cc3)[C@H](n3cc(-c4ccccc4)nn3)C[C@@H]2O1 | 22 | · | · | · | · | 3
CS(=O)(=O)Nc1ccc2c(c1)[C@H]1C[C@@H](CC(=O)NCc3ccc(-c4ccccc4)cc3)O[C@@H](CO)[C@H]1O2 | 7 | 0 | · | · | · | 4
COC(=O)C[C@@H]1CC[C@@H](NS(=O)(=O)c2ccccc2F)[C@H](CO)O1 | -22 | -2 | · | · | · | 2
C[C@@H]1CN([C@H](C)CO)C(=O)c2cc(NC(=O)c3ccncc3)ccc2O[C@@H]1CN(C)Cc1ccc(-c2ccccc2)cc1 | 19 | -3 | · | · | · | 25
CCCCNC(=S)NNC(=O)c1c(Cl)c(C)nn1C | -20 | 7 | -6 | 7 | -4 | 71*
O=[N+]([O-])c1ccc(/C=N/Nc2cc(Cl)nc(-c3ccccc3)n2)cc1 | · | 6 | 85* | 14 | 5 | ·
CCC(=O)N1C[C@H]2[C@@H](c3ccccc31)[C@@H](CO)N2C(=O)CC1CC1 | -26 | 1 | · | · | · | 7
C[C@@H]1CN([C@@H](C)CO)C(=O)c2ccccc2-c2ccccc2CO[C@@H]1CN(C)C(=O)[C@H](C)c1ccccc1 | 2 | 6 | · | · | · | 4
O=C(Nc1nnc(CC2=CCCCC2)s1)c1cccs1 | -143 | · | -14 | -34 | -52 | ·
Cc1nn(C)c(C)c1/C=N/NC(=O)CCn1cc([N+](=O)[O-])cn1 | -5 | 13 | 4 | -2 | 2 | 72*
COc1ccccc1C#Cc1ccc([C@H]2[C@H](C#N)N(C(=O)C3CCCC3)[C@H]2CO)cc1 | 107* | 80* | · | · | · | 4
Oc1c(N=NC(=S)Nc2ccccc2F)c2ccccc2n1Cc1ccc(Cl)cc1 | 30 | 16 | 39 | 16 | 50 | 36
CC(C)CC(=O)/C=C/n1c(=S)oc2ccccc21 | -10 | -28 | 66* | 76* | 97* | ·
CC(C)C(NC(=O)CSCc1ccc([N+](=O)[O-])cc1)C(C)C | -2 | 3 | 6 | 2 | 2 | 78*
